Inconclusive results are not listed. A call without a number means that no potency is given here. Activity calls are given as the source filed them. Calls come from the whole dose curve.
Molecular target: Muscarinic acetylcholine receptor M1 (Homo sapiens) (UniProt P11229)
Test: Cholinergic receptor muscarinic 1 (CHRM1) small molecule antagonists, cell-based qHTS assay (AID 1963588); note: nearly all actives have a fitted effect of over 40% in size
Conditions: CHRM1-CHO antagonist mode, calcium flux fluorescence; series mostly up to 61.5 µM; activity, negative = inhibition: at the top concentration
Description: National Center for Advancing Translational Sciences [NCATS]
Division of Preclinical Innovation [DPI]
U.S. Environmental Protection Agency [EPA]
National Institutes of Environmental Health Sciences [NIEHS]
National Toxicology Program [NTP]
U.S. Food and Drug Administration [FDA]
The CHRM1 is a muscarinic receptor. This receptor plays a crucial role in learning and memory processes and has long been identified as a promising therapeutic target for the improvement of cognitive decline in Alzheimer's disease (AD). The CHRM1-CHO cell line stably expressing human muscarinic acetylcholine receptor M1 (CHRM1) can be used for screening agonists and antagonists of interactions between CHRM1 and its ligands. The CHRM1-CHO Calcium Flux Assay is a homogeneous fluorescence-based assay for detecting the intracellular calcium level using FDSS kinetic plate reader system.
Tox21 Assay Protocol Summary:
CHRM1-CHO cells were dispensed at 1000 cells/3uL/well in 1536-well black-clear bottom plates using a Multidrop Dispenser. After the assay plates were incubated at a 37 C/5% CO2 incubator for 18 h, 3 uL of Dye Loading Buffer was transferred to the assay plate by a Flying Reagent Dispenser. The assay plates were incubated at 37 C for 1h. For antagonist mode, 23 nL of compounds dissolved in DMSO, positive controls or DMSO only was transferred to the assay plate by a pin tool. After 5 min incubation at room temperature, 1.5 uL of acetylcholine at 50nM was added to each well. The fluorescence intensity in the plates was measured using FDSS 7000EX kinetic plate reader for 3 min at 1 sec intervals. Each test compound was measured at 15 concentrations in three independent runs.
Potency is the fitted concentration of half-maximal effect.

Chain of Muscarinic acetylcholine receptor M1 (Homo sapiens) (P11229 whole entry, looked up): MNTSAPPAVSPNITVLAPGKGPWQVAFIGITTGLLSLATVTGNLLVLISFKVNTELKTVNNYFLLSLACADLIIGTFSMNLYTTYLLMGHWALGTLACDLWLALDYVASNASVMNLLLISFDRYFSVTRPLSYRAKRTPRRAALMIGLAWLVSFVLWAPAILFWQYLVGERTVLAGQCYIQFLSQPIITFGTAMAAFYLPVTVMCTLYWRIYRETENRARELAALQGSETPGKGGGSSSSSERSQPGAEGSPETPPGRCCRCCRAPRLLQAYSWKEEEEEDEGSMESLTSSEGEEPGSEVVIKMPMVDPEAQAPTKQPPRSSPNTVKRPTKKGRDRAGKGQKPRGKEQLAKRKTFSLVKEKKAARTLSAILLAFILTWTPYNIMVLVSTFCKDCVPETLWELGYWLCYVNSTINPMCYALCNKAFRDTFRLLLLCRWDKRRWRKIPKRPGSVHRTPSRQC

SMILES	Potency	activity, negative = inhibition
Clc1ccc(C(c2ccc(Cl)cc2)C(Cl)Cl)cc1	135 nM (active)	
O=C1C(Cl)=C(Cl)C(=O)c2ccccc21	inactive	
CC(=O)C=C(C)C	inactive	
CC[n+]1ccccc1	inactive	
Cc1cccc([N+](=O)[O-])c1	inactive	
Cc1ccc(N=C=O)cc1N=C=O	inactive	
COP(=O)(OC)C(O)C(Cl)(Cl)Cl (stereo not given)	inactive	
Nc1ccccc1	inactive	
c1ccc2c(c1)Oc1ccccc1O2	inactive	
O=C(NCNC(=O)NC1C(=O)NC(=O)N1CO)NC1C(=O)NC(=O)N1CO (stereo not given)		16.4% (inactive)
O=S(=O)(O)OOS(=O)(=O)O	inactive	
O=Cc1ccccc1		-8.51% (inactive)
CCCN(CCC)N=O		21.6% (inactive)
ClCCN1CCCC1		16.8% [at 28.3 µM] (inactive)
N#Cc1ccccc1N		-2.11% (inactive)
CN1C(=O)NC(=O)C(C)(C2=CCCCC2)C1=O (stereo not given)		7.14% [at 28.3 µM] (inactive)
Cc1ncc2n1-c1ccc(Cl)cc1C(c1ccccc1F)=NC2		0.827% [at 28.3 µM] (inactive)
CCOP(=O)(CN(CCO)CCO)OCC		-14.2% (inactive)
CC(C)(O)C(=O)Nc1ccc([N+](=O)[O-])c(C(F)(F)F)c1	inactive	
CN(C)[C@@H]1C(=O)C(C(N)=O)=C(O)[C@@]2(O)C(=O)C3=C(O)c4c(O)cccc4[C@@](C)(O)[C@H]3[C@H](O)[C@@H]12	inactive	

SMILES	Potency	activity, negative = inhibition
O=C(O)CC[N+](=O)[O-]	inactive	
FC(Cl)(Cl)Cl		11.2% (inactive)
CCN(N=O)C(N)=O	inactive	
Cc1ccc(OP(=O)(Oc2ccc(C)cc2)Oc2ccc(C)cc2)cc1	inactive	
O=P(O)(Oc1ccccc1)Oc1ccccc1		-1.51% (inactive)
CC(C)(C)C(=O)CCl		17.5% (inactive)
O=C(Cl)OCCOCCOC(=O)Cl		2.51% (inactive)
Cc1cccc(N=Nc2ccc(N(C)C)cc2)c1	inactive	
O=Cc1ccc(Cl)cc1Cl		-0.928% (inactive)
C[C@]12CCC(=O)C=C1CC[C@@H]1[C@@H]2CC[C@]2(C)C(=O)CC[C@@H]12	inactive	
O=c1[nH]c(=O)n(Cl)c(=O)n1Cl	inactive	
Nc1cccc(Cl)c1	inactive	
Nc1cc(Cl)cc(Cl)c1	inactive	
ClCCN1CCOCC1		-4.63% (inactive)
Cc1cc(O)ccc1Cl	inactive	
Nc1ccc(N=Nc2ccc(-c3ccc(N=Nc4c(S(=O)(=O)O)cc5cc(S(=O)(=O)O)c(N=Nc6ccccc6)c(O)c5c4N)cc3)cc2)c(N)c1		0.859% [at 28.3 µM] (inactive)
Brc1ccc(Oc2ccccc2)cc1	inactive	
Oc1c(Br)cc(Br)cc1Br	inactive	
Oc1ccc(Cl)c(Cl)c1		23.2% (inactive)
Cc1ccc(O)c(C)c1	inactive	

Source: PubChem BioAssay (Tox21)
